Results on 40 compounds are retold here after ChEMBL document CHEMBL3988442, “University of Dundee, Small-Polar-MMV Screening Library” (2021).

The structures appear in SMILES notation.

The target in the test is T1, Aspartate--tRNA(Asp/Asn) ligase (Mycobacterium tuberculosis (strain ATCC 25618 / H37Rv)) (UniProt P9WFW3).
T1 sequence (whole entry): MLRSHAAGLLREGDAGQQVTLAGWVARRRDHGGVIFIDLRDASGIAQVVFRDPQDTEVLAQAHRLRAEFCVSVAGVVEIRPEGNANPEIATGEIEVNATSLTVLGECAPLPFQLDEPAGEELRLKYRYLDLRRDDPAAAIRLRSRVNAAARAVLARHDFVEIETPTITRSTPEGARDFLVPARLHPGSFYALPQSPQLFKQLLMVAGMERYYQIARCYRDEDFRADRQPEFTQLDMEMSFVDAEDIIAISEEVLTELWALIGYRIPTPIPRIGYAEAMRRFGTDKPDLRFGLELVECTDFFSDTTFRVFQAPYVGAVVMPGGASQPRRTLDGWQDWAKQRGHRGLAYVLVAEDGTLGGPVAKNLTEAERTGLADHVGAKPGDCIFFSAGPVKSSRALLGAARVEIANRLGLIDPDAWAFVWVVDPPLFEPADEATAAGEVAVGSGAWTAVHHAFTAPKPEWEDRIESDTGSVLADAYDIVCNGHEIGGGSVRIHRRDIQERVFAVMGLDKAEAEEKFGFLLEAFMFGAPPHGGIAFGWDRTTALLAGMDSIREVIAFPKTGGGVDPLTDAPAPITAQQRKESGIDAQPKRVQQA
Put plainly: Assay for Asp RNA synthetase-1 from Mycobacterium tuberculosis. The format is functional. On the set-up: scale not given: in the data most compounds retested in dose-response had high values. As to conditions: 30 µM.
In the case of `CC(=O)N1CCCN(c2nccc(-c3cn(C)nc3C)n2)CC1`, the Percent Effect was -4.22%.
Take `CCSCCC(=O)Nc1ncn(CC(=O)NCc2ccccc2)n1`: the Percent Effect was -2.33%.
With `CCCOCCN1CCC2(CC1)CC(c1ccccc1)C(=O)N2C` (stereo not given) the figure was -5.14%; with `CCC(=O)NCc1cc(Br)c(OC)c(OC)c1`, -1.55%; with `CCc1cc(N2CCSCC2)n2nc(C)c(C)c2n1`, 4.1%.
With `O=C(CCNS(=O)(=O)c1ccccc1)NCc1ccoc1` the figure was -2.82%.
In the case of `Cc1cc(C)n(CC2CCCCN2CC(=O)Nc2nncs2)n1` (stereo not given), the Percent Effect was -0.218%.
The result for `CS(=O)(=O)NCC(=O)N1CCCC1c1noc(C2CC2)n1` (stereo not given) reads 0.264%.
With `COc1ccc(CNC(C)c2cccc(Cl)c2)c(OC)c1OC` (stereo not given) the figure was -3.05%; with `CCc1nsc(NC2CCCn3nc(CC)nc32)n1` (stereo not given), 1.74%; with `O=C(NC1(c2nnn(Cc3ccncc3)n2)CCCC1)c1ccccc1`, -0.678%.
For the compound `CCC(C(=O)NCc1ccncc1)N(c1ccc(OC)cc1)S(C)(=O)=O` (stereo not given), the Percent Effect was found to be 1.25%.
With `O=C(c1ccncc1)N1C[C@@H]2CC[C@H](C1)N(C(=O)N1CCOCC1)C2` the figure was 2.77%; with `CNC(=O)NC(=O)CN1CCC(c2c[nH]c3ccc(OC)cc23)CC1`, -2.54%; with `CCn1nc(CC(C)C)cc1C(=O)N1CC[C@@H](O)C1`, -5.25%.
The result for `CN1C(=O)C(c2ccccc2)CC12CCN(CCOCCO)CC2` (stereo not given) reads -1.23%; that for `CC(NC(=O)Cn1cccn1)c1cccnc1` (stereo not given), -1.34%.
Consider `Cc1ccc(C(=O)N2Cc3ccccc3C2)cc1N1CCNC1=O`, for which the Percent Effect was -0.287%.
With `Cc1cnn(CCNCc2ccc(OCc3csc(C)n3)cc2)c1` the figure was -0.126%.
The result for `CC(C)(C)N1CC(C(=O)N2CCN(CCn3cccc3)CC2)CC1=O` (stereo not given) reads 1.18%; that for `O=C1CCC2(CCN(Cc3cc(F)ccc3Cl)CC2)CN1C1CCCC1`, 0.0575%.
With `CC(=O)Nc1cc(C(=O)N2CCOCC2c2ccc(C)o2)ccc1F` (stereo not given) the figure was -5.67%; with `COc1ccc(Cc2nnc(SC)o2)cc1OC`, -2.13%.
As for `O=C(Nc1cccc(OCc2cccc(F)c2)c1)C1COCCO1` (stereo not given), the Percent Effect worked out at 0.563%.
The result for `COc1cc(CNC(=O)NCCCF)cc(Br)c1OC` reads -0.885%.
The result for `CN(CCO)C(=O)c1coc(CN2CCN(c3ccccc3F)CC2)n1` reads -3.46%; that for `Cc1ccc(C#N)c(N2CCC(c3nccn3Cc3cscn3)CC2)n1`, 2.26%.
The result for `Cc1cc(N2CCN(Cc3ccc(-c4cc[nH]n4)o3)CC2)cc(C)n1` reads 0.126%; that for `CCC[C@@H]1CN(S(=O)(=O)c2ccc(C)c(F)c2)C[C@H]1N(C)C`, 0.149%.
As for `CN(CC1(O)CCCN(CCC2CCCCC2)C1=O)C1CCOCC1` (stereo not given), the Percent Effect was 0.172%.
With `CCC(C)NC(=O)c1ccccc1-n1cnnn1` (stereo not given) the figure was -5.94%; with `COc1cc(C)c(CN2CCC3(CC2)C(C(=O)O)CC(=O)N3C)cc1C` (stereo not given), -0.678%.
Regarding `O=C(NCCNS(=O)(=O)c1ccc2c(c1)CCCC2)c1ccoc1`, the Percent Effect was 8.29%.
The result for `Cc1oc(C(=O)O)cc1S(=O)(=O)Nc1c(F)cccc1-n1cccn1` reads -2.17%.
The result for `Cc1nccn1CCC1CCCCN1Cc1ccncc1` (stereo not given) reads -1.16%; that for `CC(C)CN1CCCn2nc(CNC(=O)CCN)cc2C1`, -0.839%.
With `CCCc1nc(N2Cc3cnn(Cc4ccc(F)cc4)c3C2)no1` the figure was -0.77%.
In the case of `CCn1nc(C)c(CCn2ccnc2-c2cc3n(n2)CCCNC3)c1C`, the Percent Effect was -1.76%.
With `CC(C)CN1CCCn2nc(CNC(=O)CCCc3cn[nH]c3)cc2C1` the figure was -0.885%; with `O=C1N(Cc2ccccc2F)CCCC12CCN(C1CCSCC1)C2` (stereo not given), -2.75%.
